This note sets out measurements from PubChem BioAssay AID602143 (Vanderbilt Specialized Chemistry Center, 2011).

SMILES strings stand for the structures. Values joined by “and” are separate entries in the source; they are usually repeats but may differ in a detail not shown here. Equal values may be shown once. Active and inactive are the calls of the source. No stated cut-off is given here; in the data, active means remaining activity below about 50%; inactive means the rest.

For this assay, the target named is Phospholipase D2 (Homo sapiens) (UniProt O14939). Nature of the assay: PLD2 inhibitors in cells, cell-based, HEK293, single concentration (AID 602143).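 Further: tested at 200 nM.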 Conditions: HEK293 cellular PLD2 activity, percent of control; stronger effect = lower value.
Phospholipase D2 (Homo sapiens), sequence (O14939 whole entry, looked up): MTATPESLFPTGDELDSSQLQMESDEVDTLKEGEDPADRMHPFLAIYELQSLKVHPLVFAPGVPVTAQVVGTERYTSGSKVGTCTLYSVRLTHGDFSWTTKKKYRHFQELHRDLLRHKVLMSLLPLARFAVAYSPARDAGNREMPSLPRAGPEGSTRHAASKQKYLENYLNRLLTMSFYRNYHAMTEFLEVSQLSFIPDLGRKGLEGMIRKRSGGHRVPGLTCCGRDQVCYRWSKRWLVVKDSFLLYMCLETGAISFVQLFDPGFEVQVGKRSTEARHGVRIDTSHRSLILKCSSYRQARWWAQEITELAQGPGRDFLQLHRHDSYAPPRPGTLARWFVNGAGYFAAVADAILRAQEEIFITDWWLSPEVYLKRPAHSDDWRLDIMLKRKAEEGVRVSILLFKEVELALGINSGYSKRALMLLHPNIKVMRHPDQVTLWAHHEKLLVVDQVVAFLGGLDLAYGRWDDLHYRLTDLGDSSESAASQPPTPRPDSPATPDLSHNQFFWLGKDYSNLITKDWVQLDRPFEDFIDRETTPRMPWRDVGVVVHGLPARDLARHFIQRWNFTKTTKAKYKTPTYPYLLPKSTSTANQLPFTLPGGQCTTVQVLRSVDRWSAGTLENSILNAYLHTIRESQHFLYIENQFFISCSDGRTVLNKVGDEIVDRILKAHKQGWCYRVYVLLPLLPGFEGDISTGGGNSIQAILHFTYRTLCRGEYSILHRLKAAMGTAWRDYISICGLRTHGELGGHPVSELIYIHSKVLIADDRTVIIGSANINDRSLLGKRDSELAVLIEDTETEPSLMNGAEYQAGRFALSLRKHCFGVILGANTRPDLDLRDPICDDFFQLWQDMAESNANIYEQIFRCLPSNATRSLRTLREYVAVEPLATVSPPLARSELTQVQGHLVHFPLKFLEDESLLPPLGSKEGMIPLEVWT
Phospholipase D2 (Homo sapiens), sequence (O14939 whole entry, looked up): as above
As to `CCC(=O)N[C@@H](C)CN1CCC2(CC1)C(=O)NCN2c1ccccc1`, the remaining activity was 95.3% (inactive).

Turning to `CN(CCN1CCC2(CC1)C(=O)NCN2c1ccccc1)C(=O)c1ccc2ccccc2c1`, the remaining activity was 95.2% (inactive).

Consider `O=C(NCCN1CCC2(CC1)C(=O)NCN2c1ccc(F)cc1)c1ccc2cc(F)ccc2c1`, for which the remaining activity is 61.1% (inactive).

Turning to `CC(C)[C@@H](CN1CCC2(CC1)C(=O)NCN2c1ccccc1)NC(=O)c1ccc2ccccc2c1`, the remaining activity was 80.9% (inactive).

For the compound `O=C(NCCN1CCC2(CC1)C(=O)NCN2c1ccc(F)cc1)c1ccc(F)cc1`, the remaining activity was 46.9% (active).

For `O=C(NCCN1CCC2(CC1)C(=O)NCN2c1cccc(F)c1)c1ccc(F)nc1`, the remaining activity was 85.7% (inactive).

Consider `O=C(NCCN1CCC2(CC1)C(=O)NCN2c1ccc(F)c(F)c1)c1ccc2ccccc2c1`, for which the remaining activity was 40.1% (active).

On to `O=C(NCCN1CCC2(CC1)C(=O)NCN2c1cccc(Cl)c1)c1ccc(F)cc1`, for which the remaining activity is 65.4% (inactive).

Turning to `O=C(NCCN1CCC2(CC1)C(=O)NCN2c1ccccc1)c1cscn1`, the remaining activity was 76.2% (inactive).

With `C[C@H](CN1CCC2(CC1)C(=O)NCN2c1ccccc1)NC(=O)c1cc(Br)c(Br)o1`, the remaining activity is 85.7% (inactive).

For `O=C(NCCN1CCC2(CC1)C(=O)NCN2c1ccccc1)C1CCc2ccccc2C1` (configuration not stated), the remaining activity is 50.3% (inactive) and 75.3% (inactive).

Turning to `O=C(NCCN1CCC2(CC1)C(=O)NCN2c1ccc(Cl)cc1)c1cc2ccccc2[nH]1`, the remaining activity is 48.1% (active).

Turning to `O=C(NCCN1CCC2(CC1)C(=O)NCN2c1cccc(F)c1)c1ccc2c(c1)C(=O)OC2=O`, the remaining activity was 66.5% (inactive).

For the compound `CC(C)[C@@H](CN1CCC2(CC1)C(=O)NCN2c1ccccc1)NC(=O)c1ccc(Cl)cc1`, the remaining activity is 59.4% (inactive).

Take `O=C(c1cnc2ccccc2c1)N1CC(N2CCC3(CC2)C(=O)NCN3c2ccccc2)C1`: the remaining activity is 70% (inactive).

For the compound `O=C(CCN1CCC2(CC1)C(=O)NCN2c1ccccc1)Nc1ccc(F)c(F)c1`, the remaining activity was 147% (inactive).

Regarding `O=C(CCN1CCC2(CC1)C(=O)NCN2c1ccccc1)Nc1ccc(F)cc1`, the remaining activity was 119% (inactive).

For the compound `O=C(NCCN1CCC2(CC1)C(=O)NCN2c1ccc(F)cc1)c1cnc2ccccc2c1`, the remaining activity was 24% (active).

Take `O=C(Cc1cccs1)NCCN1CCC2(CC1)C(=O)NCN2c1cccc(F)c1`: the remaining activity is 77.8% (inactive).

As to `O=C(NCCN1CCC2(CC1)C(=O)NCN2c1ccccc1)c1cccc(F)n1`, the remaining activity is 63.2% (inactive).

Consider `O=C(NCCN1CCC2(CC1)C(=O)NCN2c1cccc(F)c1)c1ccc(-c2ccccc2)cc1`, for which the remaining activity was 101% (inactive).

With `O=C(NCCN1CCC2(CC1)C(=O)NCN2c1ccc(Cl)cc1)c1cnc2ccccc2c1`, the remaining activity is 29.7% (active).
